# Source: PubChem BioAssay (National Center for Advancing Translational Sciences (NCATS))
# Sampled rows, rich in hits. Any-hit rate of the full collection: about 19%.
# MCF10A rereplic – inducers of DNA re-replication in MCF 10A breast cells; Potency, µM (highest dose often 46.1 µM), without a hit: at the highest dose activity, positive = re-replication, hits mostly activators; hit rate 2.9% among 350,000; MCF 10A DNA re-replication, Hoechst nuclear intensity, 48 h; also: potency is read from the fitted curve at half-maximal effect; % of control where 0% means no effect; nearly all actives have a fitted effect of over 50% in size
# SW480 rereplic – DNA re-replication induction in SW480 cells | SW480 DNA re-replication, Hoechst DNA content imaging, 48 h | Potency, µM (series often up to 46.1 µM), for inactives: at the top dose re-replication activation, actives largely listed as activators | hit rate 1.8% among 340,000 | AID 624297; also: potency is read from the fitted curve at half-maximal effect; % of control where 0% means no effect; nearly all actives have a fitted effect of over 55% in size
#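 Image-based read-out: total Hoechst fluorescence of nuclei (405 nm excitation, 500-530 nm emission), with hits raising the fraction of high-intensity nuclei. SW480 colon cells incubated 48 hr with compounds at 37 C.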
# DT40 TDP1 no CPT – qHTS for Inhibitors of human tyrosyl-DNA phosphodiesterase 1 (TDP1): qHTS in cells in absence of CPT; Potency, µM (titrated, usually from 46.2 µM), without a hit: at the top dose activity change, negative = growth inhibition, hits mostly inhibitors; AID 686978, 2013; DT40 Tdp1-/- hTDP1 cells, no CPT, ATP luminescence, 48 h; hit rate 15% among 420,000; also: potency is read from the fitted curve at half-maximal effect; % is scaled to controls: 0 for no effect and ±100 for the full control effect; nearly all actives have a fitted effect of over 55% in size
#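 Growth kinetics read by CellTiter-Glo luminescence after ≥48 hr at 37 °C. Cells: DT40 Tdp1-/- stably carrying human TDP1, 400 per well, compound exposure in the absence of CPT (DMSO vehicle).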
# IL-1B inflam inh – blocks inflammasome-driven IL-1 beta release. activity change, % at 57.5 µM. THP-1 LPS/ATP IL-1B secretion, AlphaLISA, 16 h; stronger effect = lower value. hit rate 4.7% among 360,000. AID 743279; in the data active = activity change below about -50%; inconclusive = mostly about -30% to -49%; also: % is scaled to controls: 0 for no effect and ±100 for the full control effect
#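 Secreted IL-1B measured by AlphaLISA bead assay after 16 h compound exposure of THP-1 cells; compounds (final up to 57.5 uM) added 1 h before LPS (250 ng/mL) and ATP (1.25 mM) stimulation; lower signal means less secretion.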
# BCR signal inh – chronic active BCR signaling inhibition; ABC-DLBCL IkBa-CBG/CBR reporter, luminescence ratio, 4 h; hit rate 0.05% among 340,000; Potency, µM (doses to about 46.1 µM), for the others: top-dose activity change, negative = inhibition, usual class: inhibitors; active = well fitted inhibition curve with a large enough effect in the signal ratio, with a control signal flat, not every such curve was filed as active; inconclusive = small, poorly fitted or top-dose-only effect, or effect the other way, or a change in a side signal; the % refers to the signal ratio;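 also: potency is read from the fitted curve at half-maximal effect; plate controls were basal doxycycline-induced cells for no effect and cells given 10 µM MG132 for full effect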
#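 Compounds up to 46 uM were incubated four hours with TMD8 cells whose green CBG68 luciferase is fused to IkappaBalpha; red CBR luminescence normalised the signal, and concentration-effect curves were fitted to fusion, red and ratio data.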
# TDP1 cell CPT – growth inhibition of DT40 Tdp1-/-;hTDP1 cells with camptothecin (screen for TDP1 inhibitors). chicken DT40 Tdp1-/-;hTDP1 cells + 20 nM CPT, ATP luminescence, 48 h. Potency, µM (highest dose often 46.2 µM), without a hit: at the highest dose activity change, negative = growth inhibition, usual class: inhibitors. hit rate 12% among 420,000. AID 686979; also: potency is read from the fitted curve at half-maximal effect; % is scaled to controls: 0 for no effect and ±100 for the full control effect; nearly all actives have a fitted effect of over 55% in size
#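 Chicken DT40 Tdp1-/- cells complemented with human TDP1, 400 cells/well, exposed to compounds plus 20 nM camptothecin for at least 48 h at 37 C; viability read as ATP content by CellTiter-Glo luminescence.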
# * = called active by the depositor; ? = inconclusive; . = not tested or not shown; [ ] = dose if it differs, or a comment. Unless noted, calls follow the shape of the dose curve; as a rule, active = well fitted curve in the direction sought with a large enough effect; inconclusive = small, poorly fitted or top-dose-only effect, or another doubt; inactive = no such curve, though single readings can be large; an effect the other way counts as inactive or inconclusive.
SMILES,MCF10A rereplic,SW480 rereplic,DT40 TDP1 no CPT,IL-1B inflam inh,BCR signal inh,TDP1 cell CPT
Cc1cc(C)nc(NN=CC2=C(N3CCOCC3)/C(=C/c3ccc(Cl)cc3)CC2)n1,?,21µM*,8.2µM*,-27,.,12µM*
Cc1ccc2nccc(C(=O)N3CCCC(Nc4ccc(F)cc4)C3)c2c1 (centres undefined),7%,11%,?,22,0%,-30%
O=C(c1ccc(S(=O)(=O)NCC2CCCO2)cc1)N1CCN(c2cccc(Cl)c2)CC1 (centres undefined),3%,-1%,15µM*,34,2%,15µM*
COc1cc(C2C(C(=O)Nc3ccccc3)=C(C)Nc3nc(SCC(=O)c4ccc(C)cc4)nn32)ccc1O (centres undefined),.,.,-5%,.,5%,0%
CC1=C(c2ccc(C)cc2)S(=O)(=O)N=C1N1CCN(c2ccccc2)CC1,.,.,-13%,.,.,-12%
O=S(=O)(c1ccc(Cl)cc1)N1CCN(c2ncnc3sccc23)CC1,-8%,2%,5.8µM*,?,-10%,6.5µM*
O=C(O)Cc1c[nH]c2ccccc12,3%,26%,4%,-5,.,4%
CC(=O)OC[C@@H]1CN(Cc2ccccc2)C[C@H](n2cnc3c(NCC(C)C)ncnc32)O1,.,.,?,1,.,?
COc1cc(=O)n2c(c1C(=O)NCc1cccc(F)c1)CCN(Cc1cccnc1)CC2,.,.,-20%,.,.,-5%
COc1cccc(N2CCN(c3ncnc4onc(-c5ccc(F)cc5)c34)CC2)c1,.,.,0%,.,.,5%
COc1cc2cc3c(N)c(C(=O)NCc4ccco4)sc3nc2cc1OC,13%,1%,15µM*,-58*,0%,23µM*
CCCCNC(=O)c1nc(C2CCN(S(=O)(=O)c3ccc(C(F)(F)F)cc3)CC2)oc1-c1ccccc1,.,.,7.3µM*,11,.,5.8µM*
CCOc1ccc(OCC)c(-c2c(=O)n(OCc3ccccc3C(=O)OC)c3ccccc3[n+]2[O-])c1,4%,0%,13µM*,-18,10%,13µM*
Cc1ccccc1Nc1c(-c2ccco2)nc2c(C)cccn12,.,.,21µM*,.,.,23µM*
O=C(CCCCn1cnc2c(=S)nc[nH]c21)Nc1ccc(C(=O)O)c(O)c1,0%,-1%,-3%,-10,.,1%
COc1cccc(-c2csc(N3CCN(CC(=O)NNC(=O)c4ccc(Br)cc4)CC3)n2)c1,-4%,15µM*,16µM*,-24,?,?
Cc1ccccc1NC(=O)C1CCN(S(=O)(=O)c2ccc3c(c2)NC(=O)C(C)S3)CC1 (centres undefined),16%,?,-9%,-22,5%,-27%
Cc1ccc(Cn2c(C)c3cnn(CC(=O)N4CCN(c5ccc(F)cc5)CC4)c(=O)c3c2C)cc1,.,.,12µM*,.,.,10µM*
COc1ccc(NC(=O)CN(c2ccc(F)cc2)S(=O)(=O)c2ccccc2)c(OC)c1,?,-19%,?,50,-4%,?
COC(=O)C1C(=O)C=C(Nc2ccc(F)cc2)CC1c1ccc(OC)cc1 (centres undefined),2%,-5%,-20%,23,?,6%
Cc1cnc(SCc2ccccn2)nc1C1CCCN(C(=O)c2ccc3[nH]c(C)c(C)c3c2)C1 (centres undefined),.,.,?,.,.,-1%[9.04 µM]
COc1cccc(CNC(=O)[C@@H]2CCCN2C(=O)[C@@H]2CCCN2C(=O)c2cccc3ccccc23)c1,.,.,?,0,.,?
CC(=O)Nc1ccc(S(=O)(=O)NCCC(=O)N2CCN(C(c3ccccc3)c3ccccc3)CC2)cc1,13%,-6%,16µM*,?,-12%,?
O=c1[nH]cc(C(F)(F)F)cc1NS(=O)(=O)c1ccccc1[N+](=O)[O-],0%,-4%,-19%,15,1%,0%
CC1(C)CC(=O)c2cc(C(=O)Nc3ccc(Br)cc3)c(=O)n(-c3ccc(Cl)cc3)c2C1,.,.,5%,.,.,-1%
SMILES,MCF10A rereplic,SW480 rereplic,DT40 TDP1 no CPT,IL-1B inflam inh,BCR signal inh,TDP1 cell CPT
CC(=O)c1ccc(NC(=O)NC2CC(=O)N(c3ccc4c(c3)OCCO4)C2)cc1 (centres undefined),0%,-452%,-7%,12,-7%,6%
NC(=O)c1ccsc1NC(=O)COC(=O)c1ccc([N+](=O)[O-])o1,3%,-37%,-9%,3,2%,?
Cn1c(=O)c2c(nc(NCC(O)CO)n2CCc2ccccc2)n(C)c1=O (centres undefined),-3%,-7%,?,13,6%,-23%
COc1ccc(C2CC(c3ccc(C(F)(F)F)cc3)=NN2c2ccc(S(N)(=O)=O)cc2)cc1 (centres undefined),?,0.52µM*,?,-26,-19%,18µM*
COc1ccc(-c2nc(C(=O)N3CCN(C)CC3)sc2-c2ccc(OC)cc2)cc1,.,.,-20%,.,.,-9%
N=c1c(C(=O)NCC2CCCO2)cc2c(=O)n3ccccc3nc2n1Cc1ccccc1 (centres undefined),3.7µM*,2.6µM*,1%,-22,8%,-12%
COc1ccc(CN2CCC3(CC2)c2ccccc2[C@@H](NC(=O)c2ccsc2)[C@@H]3OC)cc1O,.,.,-17%,.,.,?
COC(=O)c1ccccc1NC(=O)C1(c2cccs2)CCOCC1,.,.,21µM*,.,4%,?
O=C(COC(=O)/C=C/C(=O)N1CCN(c2ccccc2)CC1)NCc1ccc(F)cc1,13%,-3%,-19%,-15,1%,-3%
Cc1c(C(=O)N2CCCCC2)oc2ccc(Br)cc12,6%,2%,?,-17,6%,-24%
Cc1cc2cc(CCNC(=O)CCc3ccccc3)c(=O)[nH]c2cc1C,-1%,-8%,-14%,-11,-2%,?
COc1ccc(CCn2c(C)nc3ccccc3c2=O)cc1OC,2%,-3%,21µM*,-2,5%,?
CCC(ONc1ccccc1C(F)(F)F)(C(=O)NN(C)C)c1ccccc1 (centres undefined),-6%,17%,-30%,-1,-30%,?
CCCc1nc2ccccc2c(=O)n1NC(=O)c1c(O)c2cccc3c2n(c1=O)CCC3,3%,3%,16µM*,5,?,?
COc1ccccc1NS(=O)(=O)c1cccc(C(=O)N/N=C/c2c(CO)cnc(C)c2O)c1,1%,?,?,184,-6%,?
